From PubChem BioAssay
The sample as a whole holds a higher share of hits than the screen did.
IL-1B inflam inh = inhibitors of inflammasome signaling (IL-1 beta secretion). THP-1 LPS/ATP IL-1B secretion, AlphaLISA, 16 h; hits give low values. activity change, % at 57.5 µM. actives 4.7% (n = 360,000). AID 743279; in the data active means activity change below about -50%; inconclusive means mostly about -30% to -49%
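Secreted IL-1B measured by AlphaLISA bead assay after 16 h compound exposure of THP-1 cells; compounds (final up to 57.5 uM) added 1 h before LPS (250 ng/mL) and ATP (1.25 mM) stimulation; lower signal means less secretion.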
ALOX12 inh = inhibitors of human 12S-lipoxygenase ALOX12. Potency, µM (titrated, usually from 108 µM), for inactives: at the top dose activity change, negative = inhibition, hits mostly inhibitors. actives 1.1% (n = 580,000). purified 12hLO, xylenol orange hydroperoxide absorbance. P18054. AID 1671190; further: potency means the concentration at half of the fitted maximal effect
Target sequence (P18054 whole entry, looked up): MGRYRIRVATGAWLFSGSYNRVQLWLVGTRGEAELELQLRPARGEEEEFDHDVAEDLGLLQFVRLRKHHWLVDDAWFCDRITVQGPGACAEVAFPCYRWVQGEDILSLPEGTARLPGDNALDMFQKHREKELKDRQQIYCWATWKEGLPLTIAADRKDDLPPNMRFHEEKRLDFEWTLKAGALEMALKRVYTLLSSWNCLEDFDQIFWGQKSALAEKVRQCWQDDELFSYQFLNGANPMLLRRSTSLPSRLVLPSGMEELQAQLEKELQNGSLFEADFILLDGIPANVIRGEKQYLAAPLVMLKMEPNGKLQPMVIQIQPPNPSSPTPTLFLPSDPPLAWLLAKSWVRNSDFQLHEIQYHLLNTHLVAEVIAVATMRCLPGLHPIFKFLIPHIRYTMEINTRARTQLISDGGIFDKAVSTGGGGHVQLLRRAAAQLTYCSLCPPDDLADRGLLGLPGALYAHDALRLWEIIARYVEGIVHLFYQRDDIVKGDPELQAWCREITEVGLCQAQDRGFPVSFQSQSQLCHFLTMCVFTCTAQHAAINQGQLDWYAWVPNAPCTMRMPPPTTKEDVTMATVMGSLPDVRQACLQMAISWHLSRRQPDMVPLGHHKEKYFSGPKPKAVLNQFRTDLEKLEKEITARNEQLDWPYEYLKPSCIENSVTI
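Purified human 12hLO at 150 nM in 25 mM Hepes, 0.01% Triton X-100, pH 7.0, preincubated 15 min at room temperature with compound. Reaction started with 40 uM arachidonic acid, 30 min at room temperature. Hydroperoxide measured by Fe-xylenol orange, 573/405 nm absorbance ratio.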
TDP1 cell noCPT = qHTS for Inhibitors of human tyrosyl-DNA phosphodiesterase 1 (TDP1): qHTS in cells in absence of CPT; actives 15% (n = 420,000); AID 686978, 2013; Potency, µM (doses to about 46.2 µM), inactives show top-dose activity change, negative = growth inhibition, actives largely listed as inhibitors; DT40 Tdp1-/- hTDP1 cells, no CPT, ATP luminescence, 48 h; further: potency means the concentration at half of the fitted maximal effect; nearly all actives have a fitted effect of over 55% in size
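Seeded 400 DT40-hTDP1 cells/well (vehicle DMSO, no 20 nM CPT); pinned compounds; ≥48 hr at 37 °C; CellTiter-Glo luminescence as viability measure.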
TDP1 cell CPT = DT40-hTDP1 cell growth loss with CPT; actives 12% (n = 420,000); chicken DT40 Tdp1-/-;hTDP1 cells + 20 nM CPT, ATP luminescence, 48 h; AID 686979; Potency, µM (doses to about 46.2 µM), inactives show at the highest dose activity change, negative = growth inhibition, usual class: inhibitors; further: potency means the concentration at half of the fitted maximal effect; nearly all actives have a fitted effect of over 55% in size
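Cell growth measured by CellTiter-Glo luminescence after a minimum 48 h, 37 C compound exposure with 20 nM CPT in Tdp1-knockout DT40 cells stably expressing hTDP1, seeded 400/well; qHTS titration format.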
HT1080 IDH1KD tx = HT-1080 IDH1 knockdown cell toxicity (counter line) | HT-1080 IDH1 knockdown viability, ATP luminescence, 48 h | Potency, µM (top dose mostly 46.1 µM), for inactives: at the highest dose activity, negative = toxicity, actives largely listed as cytotoxic | actives 2% (n = 360,000);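 further: potency means the concentration at half of the fitted maximal effect; 0% = DMSO wells and -100% = cell-free medium wells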
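Knockdown cells (IDH1KD HT-1080) received compounds 2 h after plating at 750 cells/well and were kept 48 h at 37 °C in 5% FBS RPMI. A CellTiter-Glo luminescence read gave % activity for curve fitting.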
HT1080-NT tox = kills 2HG-producing HT-1080-NT fibrosarcoma cells; HT-1080-NT fibrosarcoma viability, CellTiter-Glo ATP luminescence, 48 h; actives 1.6% (n = 360,000); Potency, µM (top dose mostly 46.1 µM), for the others: top-dose activity, negative = less viability, hits mostly cytotoxic;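 further: NT is the 2HG producing partner of a matched IDH1 knockdown line; potency means the concentration at half of the fitted maximal effect; 0% = DMSO-treated cells and -100% = media-only wells without cells; nearly all actives have a fitted effect of over 55% in size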
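Viability of the 2HG-overproducing fibrosarcoma line after 48 hours of compound exposure at 37 degrees C was determined by luminescence with CellTiter-Glo, and concentration-effect curves were then fitted and categorized.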
An asterisk follows results filed as active; ? = inconclusive; · = not tested or not shown; [ ] = dose if it differs, or a comment. Unless noted, the call rests on the fitted dose curve; in most records, active means well fitted curve in the direction sought with a large enough effect; inconclusive means small, poorly fitted or top-dose-only effect, or another doubt; inactive means no such curve, though single readings can be large; an effect the other way counts as inactive or inconclusive. Unless noted, on the % scale 0 is the no-effect control and ±100 the full control effect.

SMILES	IL-1B inflam inh	ALOX12 inh	TDP1 cell noCPT	TDP1 cell CPT	HT1080 IDH1KD tx	HT1080-NT tox
COc1ccc(C(=O)N2CCCC(c3nc(-c4cccs4)no3)C2)cc1 (stereo not drawn)	-21	1%	?	?	-13%	-22%
CNS(=O)(=O)c1cc2c3c(cccc3c1)C(=O)NC2=O	-10	-10%	23µM*	18µM*	-8%	-2%
O=C(N/N=C/c1ccccc1Cl)c1cccs1	·	-1%	·	·	·	·
COc1ccc(-c2nc3c(c(SCC(=O)N4CCOCC4)n2)Cc2c(CO)cnc(C)c2O3)cc1	?	-12%	10µM*	15µM*	-11%	-10%
COC(=O)C(NS(=O)(=O)c1cccc(S(=O)(=O)NC(C(=O)OC)c2ccccc2)c1)c1ccccc1 (stereo not drawn)	19	0%	-3%	-14%	9%	14%
O=C(Nc1ccc2nc(SCC(=O)N3CCCC3)sc2c1)c1cccc(Br)c1	·	?	16µM*	?	·	·
Cc1ccc(-c2csc3ncnc(Oc4ccc5c(C)cc(=O)oc5c4)c23)cc1	28	15%	?	18µM*	9%	3%
O=C(NCc1ccc(C(=O)N2CCCCC2)cc1)c1cc2ccccc2oc1=O	·	-19%	·	·	·	·
COc1ccc(-c2noc(CCCC(=O)N3CCN(c4cc(C)ccc4C)CC3)n2)cc1	-2	?	?	?	-1%	-5%
CCN(CC(=O)Nc1ccccc1C(F)(F)F)C(=O)Cc1ccc2ccccc2c1	·	-5%	·	·	·	·
CSc1cccc(NC(=O)CN(c2ccc(C)cc2C)S(C)(=O)=O)c1	-3	33%	?	-10%	-25%	-4%
CC(C)NC(=O)CSc1ccccc1C(=O)Nc1ccccc1C(=O)NC1CC1	·	1%	·	·	·	·
O=[N+]([O-])c1ccc(SCCc2ccncc2)cc1	-5	?	21µM*	?	2%	4%
CC(C)c1ccc(NC(=S)NC2CCSc3ccccc32)cc1 (stereo not drawn)	·	35µM*	·	·	·	·
CCCCn1c(-c2ccco2)n[nH]c1=S	0	?	2%	5%	-4%	-7%
O=C(Nc1nc2ccccc2n1CCN1CCOCC1)c1cccc([N+](=O)[O-])c1	·	10%[57.4 µM]	·	·	·	·
N#CC1(NC(=O)CN2C(=O)c3ccccc3C2=O)CCCCC1	4	3%	-10%	11%	-3%	-21%
N#C/C(=N\O)c1nc2ccccc2s1	55	1%	0%	3%	-3%	7%
Cc1cc(N2CCC(NC(=O)c3ccc4[nH]ccc4c3)C2=O)ccc1F (stereo not drawn)	·	4%	·	·	·	·
CC(=O)N1CCN(c2ccc(NC(=O)c3cc4ccccc4o3)cc2)CC1	-19	17%	?	?	10%	23%
CCOc1ccccc1NC(=S)NC1CC2CCC1C2 (stereo not drawn)	12	·	21µM*	?	-1%	3%
CCCCCCN1C=CC(=C/C=C(\C#N)C(=O)OCC)C=C1	0	-2%	16µM*	?	3%	-8%
O=C(CSc1nc2ccccc2c(=O)n1-c1ccc(F)cc1F)NC1CC1	0	-2%	?	-10%	-1%	-2%
CCCCNc1nc2c(c(=O)n(Cc3ccc(Cl)c(Cl)c3)c(=O)n2C)n1C	·	-15%	29µM*	?	·	·
O=C1N=C(N2CCOCC2)S/C1=C/c1ccc(-c2ccccc2Cl)o1	-13	-8%	?	?	-9%	-13%
SMILES	IL-1B inflam inh	ALOX12 inh	TDP1 cell noCPT	TDP1 cell CPT	HT1080 IDH1KD tx	HT1080-NT tox
O=[N+]([O-])c1ccc(O)c(/C=N/Nc2nn[nH]n2)c1	27	0%	2%	-23%	-8%	-1%
CCN(CC)S(=O)(=O)c1cccc(-c2nnc(SCCOc3ccccc3)o2)c1	-13	0%	21µM*	16µM*	-8%	?
CCC(CO)[n+]1c(C)cc(/C=C2\Sc3ccccc3N2Cc2ccccc2)cc1C (stereo not drawn)	-104*	50µM*	2.3µM*	2.3µM*	3.3µM*	3.3µM*
CC(C)OCCCNc1sc(S(=O)(=O)c2ccccc2)nc1S(=O)(=O)c1ccc(Cl)cc1	·	5%	18µM*	?	·	·
O=C(NCCCN1CCCC1=O)c1ccc2c(=O)n(Cc3ccco3)c(=S)[nH]c2c1	7	-26%	?	16µM*	0%	1%
CS(=O)(=O)Nc1ccc(S(=O)(=O)N2CCCC2)cc1	27	-2%	-2%	13%	9%	8%
Cc1ccc(C)c(Sc2ccc(NC(=O)c3ccc(C)c(C)c3)cc2)c1	·	7%	·	·	·	·
Cc1cccc(OCCc2noc(C3CCN(C(=O)C4CCCC4)C3)n2)c1 (stereo not drawn)	·	28%	·	·	·	·
Cc1ccc(S(=O)(=O)N(C)CC(=O)Nc2ncc(Cc3ccc(F)cc3)s2)cc1C	·	0%	·	·	·	·
Cc1cccc(CN2CCN(C(c3ccccc3)c3ccc(Cl)cc3)CC2)c1 (stereo not drawn)	20	?	7.3µM*	?	?	?
COc1ccc(-c2ccc3oc(-c4ccc(OC)cc4)c(C#CCO)c3c2)cc1	?	?	?	23µM*	16µM*	21µM*
CN(Cc1nc2ccccc2[nH]1)S(=O)(=O)c1ccc(Cl)cc1C(F)(F)F	·	3%	·	·	·	·
CC/C=C(/C)C(=O)NCC(c1ccsc1)N(C)C (stereo not drawn)	·	-3%	·	·	·	·
CC(C)=CCn1c(-c2ccccc2Cl)cn2cc(C(=O)NCCCO)nc2c1=O	·	56%	·	·	·	·
Cc1ccccc1NC(=O)CSc1n[nH]c(-c2ccccn2)n1	152	-1%	?	18µM*	?	?
Cc1ccccc1C(=O)N1CCN(C(c2ccccc2)c2ccccc2)CC1	-29	?	23µM*	?	-20%	-13%
COc1ccc(Nc2cc(C)nc3ccc(Cl)cc23)cc1	·	-14%	·	·	·	·
O=C(NCc1ccc(F)cc1)c1cnc(N2CCCCC2)c2ccccc12	·	-1%	?	?	·	·
O=C(C1CC(=O)N(c2ccc3c(c2)OCCO3)C1)N1CCN(c2ccccc2)CC1 (stereo not drawn)	-16	1%	-28%	-27%	15%	16%
COC(=O)[C@H](Cc1ccccc1)N(C)S(=O)(=O)c1cccc(S(=O)(=O)N(C)[C@@H](Cc2ccccc2)C(=O)OC)c1	6	16%	?	15µM*	-5%	-20%
Cc1ccc(C(O)(C(=O)NNS(=O)(=O)c2ccc(C)cc2)c2ccc(C)cc2)cc1	-53*	?	-20%	9%	1%	-3%
CCCc1nc(SCC(=O)N2CCN(c3ccccc3)CC2)c2c(=O)n(C)c(=O)n(C)c2n1	16	11%	7.3µM*	6.5µM*	4%	-12%
O=C(C1=C[C@@H](C2CC2)C[C@@H](OCCCCO)O1)N1CCN(Cc2ccccc2)CC1	-8	-6%	-1%	-1%	7%	11%
CC(C)Oc1cccc(NC(=O)C2(C)CCN2C(=O)C(C)C)c1 (stereo not drawn)	6	7%	-16%	-26%	1%	11%
